In PubChem BioAssay (NCATS):
Results filed as inconclusive are left out. Active and inactive are the calls of the source. The call rests on the fitted dose curve; in most records, active means well fitted inhibition curve with a large enough effect; inconclusive means small, poorly fitted or top-dose-only effect; inactive means flat fitted curve, though single readings scatter.

What follows are compounds tested on HEK293T (assay: qHTS assay to identify novel small-molecules to repurpose for Merkel cell carcinoma treatment (AID 1296009; further: nearly all actives have a fitted effect of over 60% in size)). Settings: MCC and control cell lines, CellTiter-Glo viability, 72 h; at 44.8 µM (top of the series) unless noted.
Method in brief: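 Dose-response viability screen; 72 hr exposure at 37 degree celsius; CellTiter-Glo added, 10 min room temperature, luminescence read; RLUs scaled between no-cell and DMSO wells.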

Compound | outcome
Cn1ncnc1COc1nn2c(-c3c(F)cccc3F)nnc2cc1C1CCC1 | inactive
COCC1OC(=O)c2coc3c2C1(C)C1=C(C3=O)C2CCC(=O)C2(C)CC1O (centres undefined) | inactive
O=C(O)c1ccnc2cc(C(OCCN3CCCCC3)c3ccccc3Cl)[nH]c12 (centres undefined) | inactive
CC[C@H]1CN2CC[C@H]1C[C@@H]2[C@@H](O)c1ccnc2ccc(OC)cc12 | inactive
COC(=O)[C@@]12C(=O)C(C)C(=O)[C@]1(C)C(C)=C[C@H]1[C@]3(C=O)CC[C@H](OC(C)=O)C(C)(C)[C@H]3CC[C@@]12C (some centres undefined) | inactive [at 17.4 µM]
CCC(C)(OC(C)=O)C(=O)O[C@H]1[C@H](OC(C)=O)C[C@@H]2[C@@](C)([C@@H]3C[C@H]4C=CO[C@H]4O3)[C@H](C)C[C@H](OC(C)=O)[C@@]2(COC(C)=O)[C@@]12CO2 (some centres undefined) | inactive [at 17.4 µM]
Clc1ccc(OCC2=NCCN2)cc1Cl | inactive
CC(CCc1ccc(O)cc1)O[C@@H]1O[C@H](CO[C@H]2OC[C@](O)(CO)[C@H]2O)[C@@H](O)[C@H](O)[C@H]1O (some centres undefined) | inactive [at 17.4 µM]
N#CC(OC1OC(COC2OC(CO)C(O)C(O)C2O)C(O)C(O)C1O)c1ccccc1 (centres undefined) | inactive [at 17.4 µM]
